Measured values taken from PubChem BioAssay.
For part of these data: Entries with a potency or affinity are not part of this list. Active and inactive are the calls of the source.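 How the source made its calls, unless noted: active means calcium signal ratio cut to more than 3 SD under the fully stimulated control mean yet still positive, in both repeats and the primary screen; inactive means the rest.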

Tests used:
[1] = test system: TRPC4 beta (transient receptor potential cation channel C4), mouse; experiment: activators of mouse TRPC4 channel, confirmation, cell-based, Fluo4 calcium, HEK293 TRPC4beta/mu-opioid, duplicates, 10 µM (AID 2426;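 active means fluorescence ratio normalized to control raised more than 50% in primary screen plus both repeat runs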); details: Fluo4 calcium fluorescence, at 10 µM; stronger effect = higher value
[2] = test system: transient receptor potential cation channel C4 beta (TRPC4), mouse; experiment: activators of mouse TRPC4 channel, confirmation, cell-based, second round, Fluo4, HEK293 TRPC4beta/mu-opioid, 1 µM (AID 2461;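 active means primary screen active and over 50% activation in each of two duplicate runs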); details: Fluo4 calcium fluorescence, at 1 µM; stronger effect = higher value
[3] = test system: TRPC4 (transient receptor potential cation channel C4 beta), mouse; experiment: positive allosteric modulators of mouse TRPC4, confirmation, cell-based, second round, Fluo-4, HEK293 TRPC4beta/mu-opioid, 1 µM (AID 2554;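 active means primary screen hit whose fluorescence ratio, in both repeats, exceeds the weak agonist control mean by 3 SD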); details: DAMGO EC20, Fluo-4 calcium flux, at 1 µM; stronger effect = higher value
[4] = test system: TRPC4 beta (transient receptor potential cation channel C4), mouse; experiment: positive allosteric modulators of mouse TRPC4, confirmation, cell-based, Fluo-4, HEK293 TRPC4beta/mu-opioid (AID 2555;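 active means primary screen hit whose calcium fluorescence ratio, in both repeats, exceeds the weak agonist control mean by 3 SD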); details: DAMGO EC20, Fluo-4 calcium flux, at 10 µM; stronger effect = higher value
[5] = target: Short transient receptor potential channel 4 (Mus musculus) (UniProt Q9QUQ5); experiment: inhibitors of mouse TRPC4 channel, confirmation, cell-based, Fluo4, HEK293 TRPC4beta/mu-opioid (AID 2636;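 active means calcium signal cut by more than 3 SD below the full-agonist control yet still positive, in both repeats and the earlier primary screen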); details: DAMGO, Fluo4 calcium flux, at 10 µM; stronger effect = higher value
[6] = target: Short transient receptor potential channel 4 (Mus musculus) (UniProt Q9QUQ5); experiment: inhibitors of mouse TRPC4 channel, confirmation, cell-based, second round, Fluo4, HEK293 TRPC4beta/mu-opioid, 1 µM (AID 2637); details: Fluo4 calcium flux, DAMGO, at 1 µM; stronger effect = higher value
[7] = target: Short transient receptor potential channel 4 (Mus musculus) (UniProt Q9QUQ5); experiment: mouse TRPC4 channel activators, dose response, cell-based, HEK293 TRPC4/mu-opioid, Fluo-4 calcium (AID 434937;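 active means primary screen activator hit with a dose response curve and TRPC4 channel activation at any tested dose; inactive means no activation, no dose response, or not a primary hit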)
[8] = target: Short transient receptor potential channel 4 (Mus musculus) (UniProt Q9QUQ5); experiment: TRPC4 positive allosteric modulators, dose response, cell-based, HEK293 TRPC4/mu-opioid, Fluo-4 calcium, EC20 DAMGO (AID 434941;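 active means earlier screen potentiator hit that boosts the TRPC4 ion channel at some dose, with a dose response; inactive means no potentiation, no dose response, or not a prior hit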;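 further: calcium entry triggered by an EC20 dose of DAMGO at the co-expressed mu-opioid receptor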)
[9] = target: Short transient receptor potential channel 4 (Mus musculus) (UniProt Q9QUQ5); experiment: mouse TRPC4 channel inhibitors, dose response, cell-based, HEK293 TRPC4/mu-opioid, Fluo-4 calcium (AID 434942;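 active means primary screen inhibitor hit that blocks the TRPC4 channel at some tested dose, yielding a dose curve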)
[10] = target: Short transient receptor potential channel 6 (Mus musculus) (UniProt Q61143); experiment: inhibition of mouse TRPC6 channel, confirmation, selectivity assay for TRPC4 inhibitor project, cell-based, HEK293, membrane potential dye, duplicate (AID 434948;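 active means active in primary screen and both duplicates, each dropping signal beyond three positive-control SD with fluorescence still positive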); details: HEK293 TRPC6, membrane potential dye fluorescence, at 10 µM, stimulated with maximal-effect acetylcholine; stronger effect = higher value
[11] = target: Short transient receptor potential channel 6 (Mus musculus) (UniProt Q61143); experiment: activation of mouse TRPC6 channel, confirmation, selectivity assay for TRPC4 activator project, cell-based, HEK293, membrane potential dye, duplicate (AID 434950;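 active means membrane potential signal rise above negative control mean plus 3 SD in both duplicates, also active in the earlier TRPC4 screen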); details: HEK293 TRPC6, membrane potential fluorescence, at 10 µM; stronger effect = higher value
[12] = target: Short transient receptor potential channel 6 (Mus musculus) (UniProt Q61143); experiment: TRPC6 potentiation by TRPC4 potentiator hits, confirmation, selectivity assay for TRPC4 potentiator project, HEK293 cells, membrane potential dye, duplicate (AID 434952;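 active means compound raising the membrane signal above positive-control mean plus 3 SD in both repeats, and a primary screen hit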); details: HEK293 TRPC6, membrane potential dye fluorescence, at 10 µM, maximal acetylcholine added after compound; stronger effect = higher value
[13] = target: Short transient receptor potential channel 4 (Mus musculus) (UniProt Q9QUQ5); experiment: calcium flux activators in TRPC4/5HT1a cells, counter-screen for TRPC4 activator project, cell-based, second counter screen, HEK293 TRPC4/5HT1a, Fluo-4 (AID 434977;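 active means calcium signal rise above buffer-control mean plus 5 SD in both duplicates, and also a hit in the primary screen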); details: Fluo-4 calcium flux, at 10 µM; stronger effect = higher value
[14] = calcium flux inhibitors in TRPC4/5HT1a cells, confirmation, counter-screen for TRPC4 inhibitor project, cell-based, second counter screen, HEK293 TRPC4/5HT1a, Fluo-4 (AID 434978;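 active means primary screen active whose calcium signal fell more than 3 SD beyond the full-serotonin control mean in both duplicate plates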;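 on outcome: serotonin given first at submaximal then at maximal dose after compound preincubation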); details: Fluo-4 calcium flux, at 10 µM, serotonin added to trigger calcium flux; stronger effect = higher value
[15] = test system: TRPC4 (mouse), co-expressed with 5HT1a in HEK293; experiment: calcium flux potentiators in TRPC4/5HT1a cells, confirmation, counter-screen for TRPC4 potentiator project, cell-based, second counter screen, HEK293 TRPC4/5HT1a, Fluo-4 (AID 434979;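 active means signal rise over 3 SD above mean of control wells given weak agonist, in both repeats and first screen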); details: Fluo-4 calcium flux, at 10 µM, serotonin added at its EC20 dose; stronger effect = higher value
[16] = calcium flux activation in mu-opioid HEK293 cells, confirmation, counter-screen for TRPC4 activator project, cell-based, HEK293 mu-opioid receptor line (AID 449723;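 active means hit in primary screen, with calcium signal over 5 SD above buffer well mean in both duplicates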;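 further: counter screen cells carry the mu-opioid receptor alone and lack TRPC4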); details: Fluo-4 calcium fluorescence, at 10 µM; stronger effect = higher value
[17] = calcium flux enhancement in mu-opioid HEK293 cells, confirmation, counter-screen for TRPC4 allosteric potentiator project, cell-based, HEK293 mu-opioid receptor line (AID 449724;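 active means calcium signal rise more than 3 SD above the low-dose agonist control mean, in both duplicate plates and the primary screen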); details: Fluo-4 calcium flux, at 10 µM, compound added before EC20 DAMGO stimulus; stronger effect = higher value

Short transient receptor potential channel 4 (Mus musculus), sequence (Q9QUQ5 whole entry, looked up): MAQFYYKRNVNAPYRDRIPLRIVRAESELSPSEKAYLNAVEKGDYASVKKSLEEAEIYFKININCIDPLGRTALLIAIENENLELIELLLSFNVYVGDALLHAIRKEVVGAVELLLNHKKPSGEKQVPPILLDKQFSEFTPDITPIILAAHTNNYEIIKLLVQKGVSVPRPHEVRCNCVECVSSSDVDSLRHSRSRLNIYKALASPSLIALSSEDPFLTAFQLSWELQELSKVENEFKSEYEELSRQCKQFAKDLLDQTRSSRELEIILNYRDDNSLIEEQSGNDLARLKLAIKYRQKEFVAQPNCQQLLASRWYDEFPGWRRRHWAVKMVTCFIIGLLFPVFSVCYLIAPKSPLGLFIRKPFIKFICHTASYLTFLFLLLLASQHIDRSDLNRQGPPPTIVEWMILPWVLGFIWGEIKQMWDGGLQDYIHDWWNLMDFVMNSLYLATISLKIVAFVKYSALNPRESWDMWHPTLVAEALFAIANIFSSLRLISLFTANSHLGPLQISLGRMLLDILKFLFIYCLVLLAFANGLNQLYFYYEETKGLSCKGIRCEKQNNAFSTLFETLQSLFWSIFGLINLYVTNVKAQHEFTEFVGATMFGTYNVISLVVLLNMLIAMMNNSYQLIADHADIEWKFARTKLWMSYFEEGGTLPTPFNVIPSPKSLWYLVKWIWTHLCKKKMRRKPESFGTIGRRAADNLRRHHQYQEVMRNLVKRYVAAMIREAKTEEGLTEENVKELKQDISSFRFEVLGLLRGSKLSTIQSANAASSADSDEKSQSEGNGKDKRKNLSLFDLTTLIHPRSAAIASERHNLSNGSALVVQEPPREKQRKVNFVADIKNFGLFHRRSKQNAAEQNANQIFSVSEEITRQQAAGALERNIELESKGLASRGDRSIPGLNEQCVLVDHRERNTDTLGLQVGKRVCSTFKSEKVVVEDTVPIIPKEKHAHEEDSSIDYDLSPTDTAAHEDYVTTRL
Short transient receptor potential channel 6 (Mus musculus), sequence (Q61143 whole entry, looked up): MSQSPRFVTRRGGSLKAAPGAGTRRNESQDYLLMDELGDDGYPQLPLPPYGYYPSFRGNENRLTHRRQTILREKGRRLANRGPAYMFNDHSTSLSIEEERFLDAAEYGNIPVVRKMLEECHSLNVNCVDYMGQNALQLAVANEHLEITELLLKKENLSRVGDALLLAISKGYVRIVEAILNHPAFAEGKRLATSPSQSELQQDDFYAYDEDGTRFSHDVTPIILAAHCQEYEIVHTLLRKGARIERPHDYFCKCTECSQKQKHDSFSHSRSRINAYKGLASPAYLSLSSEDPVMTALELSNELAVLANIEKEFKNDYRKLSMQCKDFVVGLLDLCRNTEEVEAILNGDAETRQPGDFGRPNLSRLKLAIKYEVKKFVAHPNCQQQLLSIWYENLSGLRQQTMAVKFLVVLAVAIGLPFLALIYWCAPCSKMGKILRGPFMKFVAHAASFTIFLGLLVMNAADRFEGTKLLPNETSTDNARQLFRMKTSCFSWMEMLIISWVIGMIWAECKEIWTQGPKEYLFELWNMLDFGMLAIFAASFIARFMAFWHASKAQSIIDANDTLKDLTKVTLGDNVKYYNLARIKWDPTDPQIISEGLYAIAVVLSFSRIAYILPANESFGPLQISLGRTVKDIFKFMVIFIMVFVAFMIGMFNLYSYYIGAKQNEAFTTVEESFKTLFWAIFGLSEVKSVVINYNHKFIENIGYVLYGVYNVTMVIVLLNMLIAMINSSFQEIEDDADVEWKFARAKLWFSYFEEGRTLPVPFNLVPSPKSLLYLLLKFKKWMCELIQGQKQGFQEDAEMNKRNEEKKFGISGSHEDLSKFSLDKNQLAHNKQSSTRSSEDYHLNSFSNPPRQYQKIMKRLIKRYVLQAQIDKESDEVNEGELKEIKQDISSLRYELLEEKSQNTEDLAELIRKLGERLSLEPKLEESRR

c1ccc(Nc2c3c(nc4ccccc24)CCC3)cc1
inactive: outcome [1] | outcome [2] | outcome [3] | outcome [4] | outcome [5] | outcome [6] | outcome [7] | outcome [8] | outcome [9] | outcome [10] | outcome [11] | outcome [12] | outcome [13] | outcome [14] | outcome [15] | outcome [16] | outcome [17]

CCN1CCN(C(=O)c2cc(-c3ccc(Cl)s3)nc3ccccc23)CC1
inactive: outcome [1] | outcome [2] | outcome [3] | outcome [5] | outcome [6] | outcome [7] | outcome [8] | outcome [9] | outcome [10] | outcome [11] | outcome [12] | outcome [13] | outcome [14] | outcome [16] | outcome [17]
active: potentiation [4] 148% | potentiation [15] 37%

NC(=O)C(c1cccc(Cl)c1)c1ncc(C(F)(F)F)cc1Cl (stereo not given)
inactive: outcome [1] | outcome [2] | outcome [3] | outcome [4] | outcome [5] | outcome [6] | outcome [7] | outcome [8] | outcome [9] | outcome [10] | outcome [11] | outcome [12] | outcome [13] | outcome [14] | outcome [16] | outcome [17]
active: potentiation [15] 7.72%

CCOC(=O)CC(NC(=O)c1cc2cc(Br)ccc2oc1=O)c1cccc([N+](=O)[O-])c1 (stereo not given)
inactive: outcome [1] | outcome [2] | outcome [3] | outcome [4] | outcome [5] | outcome [6] | outcome [7] | outcome [8] | outcome [9] | outcome [10] | outcome [11] | outcome [12] | outcome [13] | outcome [14] | outcome [16] | outcome [17]
active: potentiation [15] 15.9%

CN1/C(=C\C=[N+](C)c2ccccc2)C(C)(C)c2ccccc21
inactive: outcome [1] | outcome [2] | outcome [3] | outcome [4] | outcome [5] | outcome [6] | outcome [7] | outcome [8] | outcome [9] | outcome [10] | outcome [11] | outcome [12] | outcome [13] | outcome [14] | outcome [15] | outcome [16] | outcome [17]

CCn1c2ccccc2c2cc(NC(=O)CN3CCCC3)ccc21
active: potentiation [4] 33% | potentiation [15] 11.8%
inactive: outcome [1] | outcome [2] | outcome [3] | outcome [5] | outcome [6] | outcome [7] | outcome [8] | outcome [9] | outcome [10] | outcome [11] | outcome [12] | outcome [13] | outcome [14] | outcome [16] | outcome [17]

CC(C)CCc1noc(CN2CCN(c3ccc(Cl)cn3)CC2)n1
inactive: outcome [1] | outcome [2] | outcome [3] | outcome [4] | outcome [5] | outcome [6] | outcome [7] | outcome [8] | outcome [9] | outcome [10] | outcome [11] | outcome [12] | outcome [13] | outcome [14] | outcome [15] | outcome [16] | outcome [17]

CCCCCCCCCCOC(=O)Cn1c(COc2ccccc2)[n+](C)c2ccccc21
inactive: outcome [1] | outcome [2] | outcome [3] | outcome [4] | outcome [5] | outcome [6] | outcome [7] | outcome [8] | outcome [9] | outcome [10] | outcome [11] | outcome [12] | outcome [13] | outcome [14] | outcome [15] | outcome [16] | outcome [17]

Cc1ccc(NC(=O)C2CCC(CNC(=O)[C@@H]3Cc4ccccc4CN3)CC2)cc1 (stereo not given in full)
inactive: outcome [1] | outcome [2] | outcome [3] | outcome [4] | outcome [5] | outcome [6] | outcome [7] | outcome [8] | outcome [9] | outcome [10] | outcome [11] | outcome [12] | outcome [13] | outcome [14] | outcome [15] | outcome [16] | outcome [17]

CSc1ccccc1OC1CCN(Cc2ccccc2)CC1
inactive: outcome [1] | outcome [2] | outcome [3] | outcome [4] | outcome [5] | outcome [6] | outcome [7] | outcome [8] | outcome [9] | outcome [10] | outcome [11] | outcome [12] | outcome [13] | outcome [14] | outcome [15] | outcome [16] | outcome [17]

CN(C)CCCn1c(=O)n(CCc2ccccc2)c(=O)c2c3c(sc21)CCCCC3
inactive: outcome [1] | outcome [2] | outcome [3] | outcome [4] | outcome [5] | outcome [6] | outcome [7] | outcome [8] | outcome [9] | outcome [10] | outcome [11] | outcome [12] | outcome [13] | outcome [14] | outcome [15] | outcome [16] | outcome [17]

OC(CNCC1CCCO1)Cn1c2ccc(Br)cc2c2cc(Br)ccc21 (stereo not given)
active: potentiation [15] 45.1%
inactive: outcome [1] | outcome [2] | outcome [3] | outcome [4] | outcome [5] | outcome [6] | outcome [7] | outcome [8] | outcome [9] | outcome [10] | outcome [11] | outcome [12] | outcome [13] | outcome [14] | outcome [16] | outcome [17]

CCN(C(=O)c1cnc(NC(C)C)cc1C(F)(F)F)c1ccc(Cl)cc1Cl
inactive: outcome [1] | outcome [2] | outcome [3] | outcome [4] | outcome [6] | outcome [7] | outcome [8] | outcome [9] | outcome [10] | outcome [11] | outcome [12] | outcome [13] | outcome [15] | outcome [16] | outcome [17]
active: inhibition [5] 91% | inhibition [14] 44.8%

CC(=O)Nc1nc2ccc(S(=O)(=O)N3CCCCC3)cc2s1
inactive: outcome [1] | outcome [2] | outcome [3] | outcome [4] | outcome [5] | outcome [6] | outcome [7] | outcome [8] | outcome [9] | outcome [10] | outcome [11] | outcome [12] | outcome [13] | outcome [14] | outcome [15] | outcome [16] | outcome [17]

COc1cc(/C=C2/SC(=O)NC2=O)ccc1OCc1ccccc1
inactive: outcome [1] | outcome [2] | outcome [3] | outcome [4] | outcome [5] | outcome [6] | outcome [7] | outcome [8] | outcome [9] | outcome [10] | outcome [11] | outcome [12] | outcome [13] | outcome [14] | outcome [15] | outcome [16] | outcome [17]
